{
  "source": "the supplement of paper PMC10105736",
  "assay_in_all_cases": "MAPPIT interaction score (arbitrary units); higher = stronger binary interaction signal, active = hit call of the paper",
  "key": {"nSyb": {"molecular_target": "nSyb", "conditions": "MAPPIT configuration: N-N; pair source set: DPIM"}, "nos": {"molecular_target": "nos", "conditions": "MAPPIT configuration: N-N; pair source set: Curagen_high_conf"}, "opa": {"molecular_target": "opa", "conditions": "MAPPIT configuration: N-N; pair source set: Finley_Y2H"}, "prd": {"molecular_target": "prd", "conditions": "MAPPIT configuration: N-N; pair source set: Finley_Y2H"}, "ninaD": {"molecular_target": "ninaD", "conditions": "MAPPIT configuration: N-C; pair source set: screen_4"}, "nw": {"molecular_target": "nw", "conditions": "MAPPIT configuration: N-N; pair source set: RRS"}},
  "note": "Unmarked numbers belong to inactive results.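 How the source made its calls: active = MAPPIT score above the 99th percentile of random reference set scores in the same batch; inactive = at or below it.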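 Further: HEK293T cells with Epo stimulation, STAT-responsive firefly luciferase reporter, fold induction versus unstimulated cells divided by the larger fold induction of two negative controls lacking either bait or prey.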",
  "data": [
    {"binder": "eIF3c (protein) MSRFFANGSESESESSEEEIQATNFNKASAFQFSDDEEEVKRVVRSTKEKRYENLTSIIKTIRNHKKIKDIPNTLSSFEDLTRAYQKALPVISKEENGITPRFYIRCLAELEDFINEVWEDREGRKNLSKNNSKSLGTLRQKVRKYIKDFEDDLSRFREAPDQESEAEDEVVALESDGGDAGDDSDAGVKPTEAVPKAVKSAPAKAAPADDDDSDDSIDWDSDSESETESSDDENQYQNMRERFLKRTTEKEEKDDDKRKDKRKEQKTKIRKRAEDDEDGEWETVVKGHVVEKPKMFEKDAEIDVPLVLAKLLEIMSARGKKRTDRRLQIDLLFELRDISDQHNLGTAVSVKIHFNIISAIYDYNQKISEPMKLEHWALLLEVMQSMMKLLLANADIIMSESVAEEHEEYATSPFYVRGCPLAAVERLDDEFVKLLKECDPHSNDYVSRLKDEVNVVKTIELVLQYFERSGTNNERCRIYLRKIEHLYYKFDPEVLKKKRGELPATTSTSVDVMDKLCKFIYAKDDTDRIRTRAILAHIYHHAMHDNWFQARDLVLMSHLQDNIDAADPATRILYNRMMANLGLCAFRQGNVKDAHHCLVDLMVTGKPKELLAQGLLPQRQHERSAEQEKIEKQRQMPFHMHINLELLECVYLVSAMLLEIPYIAAHEFDARRRMISKTFYQQLRSSERQSLVGPPESMREHVVAAAKAMRCGNWQACANFIVNKKMNTKVWDLFYESDRVREMLTKFIKEESLRTYLFTYSNVYTSISIPSLAQMYELPVPKVHSIISKMIINEELMASLDDPSETVGMHRSEPSRLQALAMQFVDKVTNLVDVNEKVFDMKQGNFFQRGNMGNRGDRGYNRNQNNQGGNWLGQRRDRNNRNRNQRGHHKNNQDRQQQQQQQVQTIDEE", "values": [
      {"measurement": "MAPPIT interaction score", "setting": "nSyb", "result": 0.214}
    ]},
    {"binder": "mRpL13 (protein) MSIAKRVQQWATFARTWHIYDCTWQNPFESAKLVKTHLLGLQKPIYHPMNDCGDHVVLINTREIALPGDEWVKRVYFHHTGYPGGASWTLAWQLHEKDPTMVMKKAVYNSMRGNLQRRHTMQRLHLFADDQVPEEILQNVTNQIRTPRSIPQRLDHIDKETLENFPNIMDYPKDYILR", "values": [
      {"measurement": "MAPPIT interaction score", "setting": "nSyb", "result": -0.207}
    ]},
    {"binder": "128up (protein) MSTILEKISAIESEMARTQKNKATSAHLGLLKAKLAKLRRELISPKGGGGGTGEAGFEVAKTGDARVGFVGFPSVGKSTLLSNLAGVYSEVAAYEFTTLTTVPGCIKYKGAKIQLLDLPGIIEGAKDGKGRGRQVIAVARTCNLIFMVLDCLKPLGHKKLLEHELEGFGIRLNKKPPNIYYKRKDKGGINLNSMVPQSELDTDLVKTILSEYKIHNADITLRYDATSDDLIDVIEGNRIYIPCIYLLNKIDQISIEELDVIYKIPHCVPISAHHHWNFDDLLELMWEYLRLQRIYTKPKGQLPDYNSPVVLHNERTSIEDFCNKLHRSIAKEFKYALVWGSSVKHQPQKVGIEHVLNDEDVVQIVKKV", "values": [
      {"measurement": "MAPPIT interaction score", "setting": "nos", "result": 0.2}
    ]},
    {"binder": "Snap25 (protein) MPADPSEEVAPQVPKTELEELQINAQGVADESLESTRRMLALCEESKEAGIRTLVALDDQGEQLDRIEEGMDQINADMREAEKNLSGMEKCCGICVLPCNKSQSFKEDDGTWKGNDDGKVVNNQPQRVMDDRNGMMAQAGYIGRITNDAREDEMEENMGQVNTMIGNLRNMALDMGSELENQNRQIDRINRKGESNEARIAVANQRAHQLLK", "values": [
      {"measurement": "MAPPIT interaction score", "setting": "nSyb", "result": 0.399}
    ]},
    {"binder": "croc (protein) MHTLFSDQNSFTRHYAQTAAGYGSASAVAAASSASAAAAAHYAYDQYSRYPYSASAYGLGAPHQNKEIVKPPYSYIALIAMAIQNAADKKVTLNGIYQYIMERFPYYRDNKQGWQNSIRHNLSLNECFVKVARDDKKPGKGSYWTLDPDSYNMFDNGSFLRRRRRFKKKDVMREKEEAIKRQAMMNEKLAEMKPLKLMTNGILEAKHMAAHAAHFKKEPLMDLGCLSGKEVSHAAMLNSCHDSLAQMNHLAGGGVEHPGFTVDSLMNVYNPRIHHSAYPYHLNEDNLATVASSQMHHVHHAAAAHHAQQLQRHVAHVAHPLTPGGQGAGGQSSGHSPTTISTPHGPAHGGWYTPETPPSEPVPHNGQQGTPTHPGHNNNNSSSVLNHNGVGNGGGGGGGGGGGSSSVLTSSPTSALGFRDMIFEQNQSCQLDTGSPTGSLQSASPPASASVAAASAAAAAAVISSHHHHHHHHAALSGNLGQLGQLSNLSHYRPHVGHYQEYGIKYGV", "values": [
      {"measurement": "MAPPIT interaction score", "setting": "opa", "result": -0.778},
      {"measurement": "MAPPIT interaction score", "setting": "prd", "result": -0.752}
    ]},
    {"binder": "CG5382 (protein) MGLCKCPKRLVTNQFCFEHRVNVCEHCMVQSHPKCIVQSYLQWLRDSDYISNCTLCGTTLEQGDCVRLVCYHVFHWDCLNARQAALPANTAPRGHQCPACSVEIFPNANLVSPVADALKSFLSQVNWGRNGLGLALLSEEQSSSLKAIKPKVASQAAVSNMTKVHHIHSGGERERTKPNGHDAVSPHSVLLMDAFNPPSAGDYASSRRPLLPRQSPIGGTDRDDNKYQRRTPAELFSRWTRRFYAPSSRPPWRRTWFLVTAGILAFVLFVYLMAWLGRGGSDAVDEGWNNPNPQPNHYE", "values": [
      {"measurement": "MAPPIT interaction score", "setting": "ninaD", "result": 0.641}
    ]},
    {"binder": "CG1161 (protein) MAHKRLFVYAVLLVICYLVGVTWAETAAQTFPAIGTNSNNNSNAQPAPVPAPAAPAAAAPLAKQVSAPTAAPPAKVIGQPVLAAPGKNSSNSSSTTECVCAGALLPRLDANGKELPICAECKCSHVARNTTLIKVVVIIVIWIISILVIYMLFLMCLDPLLNKRVKANYQEHTNEDDEPTPPLPAVNNQELSARANVLNRVGHQQDKWKRQVREQRRHIYDRHTMLN", "values": [
      {"measurement": "MAPPIT interaction score", "setting": "nw", "result": 0.0762}
    ]}
  ]
}
